In the supplement of paper PMC11006884:
About 6,500 targets were measured; listed, in parts, are those with a hit and a random draw of the rest. About 2% of all pairs of compound and target were hits. Unmarked numbers belong to inactive results.

compound: COC(=O)C#Cc1ccccc1 [methyl 3-phenylpropiolate]; assay: log2 ratio of iodoacetamide-alkyne labeling of the cysteine site, DMSO over compound (competition); higher = stronger covalent engagement of the cysteine by the compound, active = 1 or more; settings: 500 µM; treatment time 1 h; system: HEK293T cell lysate
Summary of the method: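 The log2 competition ratio per cysteine is defined as mean reporter intensity in control channels over mean reporter intensity in compound channels. Lysate from HEK293T cells (2 mg/mL) received electrophile (500 µM) or vehicle for 1 h at ambient temperature, followed by iodoacetamide alkyne for 1 h. Samples were clicked to sCIP-TMT reagents, pooled, trypsin-digested overnight at 37 °C, streptavidin-enriched, acid-eluted and run on Orbitrap Eclipse LC-MS/MS with FAIMS, with quantification in FragPipe. Three replicates with duplicate channels were used, and any cysteine quantified in only one replicate was excluded.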

UniProt P52948, sequence (P52948 whole entry, looked up): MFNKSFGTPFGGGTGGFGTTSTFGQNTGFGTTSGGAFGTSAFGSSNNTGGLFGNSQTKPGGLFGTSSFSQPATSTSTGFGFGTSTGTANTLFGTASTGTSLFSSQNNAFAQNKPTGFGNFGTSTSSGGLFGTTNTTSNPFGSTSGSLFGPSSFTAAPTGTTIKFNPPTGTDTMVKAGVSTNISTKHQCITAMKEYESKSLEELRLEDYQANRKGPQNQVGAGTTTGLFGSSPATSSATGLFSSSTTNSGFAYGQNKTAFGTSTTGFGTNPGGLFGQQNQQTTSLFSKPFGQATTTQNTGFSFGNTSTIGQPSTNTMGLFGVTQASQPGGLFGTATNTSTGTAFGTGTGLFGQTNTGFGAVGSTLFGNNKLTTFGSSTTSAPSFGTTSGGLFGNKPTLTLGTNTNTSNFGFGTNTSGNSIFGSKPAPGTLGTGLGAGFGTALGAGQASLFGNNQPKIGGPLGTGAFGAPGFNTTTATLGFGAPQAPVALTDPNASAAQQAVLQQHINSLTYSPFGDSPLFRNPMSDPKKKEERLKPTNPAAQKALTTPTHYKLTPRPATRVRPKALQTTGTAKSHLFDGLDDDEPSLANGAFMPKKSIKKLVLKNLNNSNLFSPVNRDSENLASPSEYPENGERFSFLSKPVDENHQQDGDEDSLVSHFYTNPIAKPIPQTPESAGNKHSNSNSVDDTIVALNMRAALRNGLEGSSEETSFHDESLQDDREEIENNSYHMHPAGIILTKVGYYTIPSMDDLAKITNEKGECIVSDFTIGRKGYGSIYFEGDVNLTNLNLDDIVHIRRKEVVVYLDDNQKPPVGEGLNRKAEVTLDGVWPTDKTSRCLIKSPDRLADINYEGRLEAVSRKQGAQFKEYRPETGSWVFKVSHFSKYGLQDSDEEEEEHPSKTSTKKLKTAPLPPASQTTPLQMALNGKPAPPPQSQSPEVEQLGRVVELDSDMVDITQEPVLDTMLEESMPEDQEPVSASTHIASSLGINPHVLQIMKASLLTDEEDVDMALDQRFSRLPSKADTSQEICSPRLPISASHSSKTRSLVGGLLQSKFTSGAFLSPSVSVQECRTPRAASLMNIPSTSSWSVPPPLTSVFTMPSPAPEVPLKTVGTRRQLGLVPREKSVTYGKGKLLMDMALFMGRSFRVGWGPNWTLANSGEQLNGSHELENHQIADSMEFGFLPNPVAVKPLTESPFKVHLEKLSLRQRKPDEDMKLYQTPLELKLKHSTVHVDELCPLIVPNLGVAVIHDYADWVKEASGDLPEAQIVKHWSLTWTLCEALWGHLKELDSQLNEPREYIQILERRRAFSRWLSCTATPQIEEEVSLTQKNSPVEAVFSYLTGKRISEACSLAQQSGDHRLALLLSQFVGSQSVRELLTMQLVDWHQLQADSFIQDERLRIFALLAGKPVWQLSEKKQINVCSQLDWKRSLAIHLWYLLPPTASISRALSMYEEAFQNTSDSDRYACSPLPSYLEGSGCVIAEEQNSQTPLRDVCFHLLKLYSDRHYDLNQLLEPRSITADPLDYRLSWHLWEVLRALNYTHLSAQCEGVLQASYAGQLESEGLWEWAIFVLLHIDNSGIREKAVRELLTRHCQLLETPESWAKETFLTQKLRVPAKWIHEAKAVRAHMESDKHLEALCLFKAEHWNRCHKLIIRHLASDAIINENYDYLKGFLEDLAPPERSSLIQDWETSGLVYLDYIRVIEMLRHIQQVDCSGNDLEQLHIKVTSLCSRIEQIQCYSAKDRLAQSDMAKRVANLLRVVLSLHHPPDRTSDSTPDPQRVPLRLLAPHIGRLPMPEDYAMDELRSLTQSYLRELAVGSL
UniProt P53701, sequence (P53701 whole entry, looked up): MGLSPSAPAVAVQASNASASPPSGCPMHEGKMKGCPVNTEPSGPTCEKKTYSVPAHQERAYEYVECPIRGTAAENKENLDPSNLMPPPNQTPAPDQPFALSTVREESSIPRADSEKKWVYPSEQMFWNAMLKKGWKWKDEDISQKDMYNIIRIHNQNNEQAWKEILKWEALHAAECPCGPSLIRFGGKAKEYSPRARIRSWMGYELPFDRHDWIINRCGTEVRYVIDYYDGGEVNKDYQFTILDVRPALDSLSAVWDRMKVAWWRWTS
UniProt Q00535, sequence (Q00535 whole entry, looked up): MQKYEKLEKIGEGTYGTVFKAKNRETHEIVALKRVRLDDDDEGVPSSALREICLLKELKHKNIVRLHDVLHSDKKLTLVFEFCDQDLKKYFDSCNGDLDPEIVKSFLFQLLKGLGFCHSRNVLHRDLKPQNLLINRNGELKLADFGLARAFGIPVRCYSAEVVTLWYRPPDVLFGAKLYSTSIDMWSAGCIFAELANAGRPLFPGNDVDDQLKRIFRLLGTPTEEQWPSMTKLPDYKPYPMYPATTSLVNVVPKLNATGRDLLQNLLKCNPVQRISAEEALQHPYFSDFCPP
UniProt Q15181, sequence (Q15181 whole entry, looked up): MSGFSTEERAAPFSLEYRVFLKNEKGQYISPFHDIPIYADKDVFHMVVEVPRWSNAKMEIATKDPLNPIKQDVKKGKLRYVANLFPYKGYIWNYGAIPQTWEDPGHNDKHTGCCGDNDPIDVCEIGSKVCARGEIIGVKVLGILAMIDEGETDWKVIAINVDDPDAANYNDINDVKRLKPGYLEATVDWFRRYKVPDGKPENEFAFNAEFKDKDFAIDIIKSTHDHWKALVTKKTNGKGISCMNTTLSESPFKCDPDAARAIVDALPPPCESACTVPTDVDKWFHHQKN
UniProt Q14674, sequence (Q14674 whole entry, looked up): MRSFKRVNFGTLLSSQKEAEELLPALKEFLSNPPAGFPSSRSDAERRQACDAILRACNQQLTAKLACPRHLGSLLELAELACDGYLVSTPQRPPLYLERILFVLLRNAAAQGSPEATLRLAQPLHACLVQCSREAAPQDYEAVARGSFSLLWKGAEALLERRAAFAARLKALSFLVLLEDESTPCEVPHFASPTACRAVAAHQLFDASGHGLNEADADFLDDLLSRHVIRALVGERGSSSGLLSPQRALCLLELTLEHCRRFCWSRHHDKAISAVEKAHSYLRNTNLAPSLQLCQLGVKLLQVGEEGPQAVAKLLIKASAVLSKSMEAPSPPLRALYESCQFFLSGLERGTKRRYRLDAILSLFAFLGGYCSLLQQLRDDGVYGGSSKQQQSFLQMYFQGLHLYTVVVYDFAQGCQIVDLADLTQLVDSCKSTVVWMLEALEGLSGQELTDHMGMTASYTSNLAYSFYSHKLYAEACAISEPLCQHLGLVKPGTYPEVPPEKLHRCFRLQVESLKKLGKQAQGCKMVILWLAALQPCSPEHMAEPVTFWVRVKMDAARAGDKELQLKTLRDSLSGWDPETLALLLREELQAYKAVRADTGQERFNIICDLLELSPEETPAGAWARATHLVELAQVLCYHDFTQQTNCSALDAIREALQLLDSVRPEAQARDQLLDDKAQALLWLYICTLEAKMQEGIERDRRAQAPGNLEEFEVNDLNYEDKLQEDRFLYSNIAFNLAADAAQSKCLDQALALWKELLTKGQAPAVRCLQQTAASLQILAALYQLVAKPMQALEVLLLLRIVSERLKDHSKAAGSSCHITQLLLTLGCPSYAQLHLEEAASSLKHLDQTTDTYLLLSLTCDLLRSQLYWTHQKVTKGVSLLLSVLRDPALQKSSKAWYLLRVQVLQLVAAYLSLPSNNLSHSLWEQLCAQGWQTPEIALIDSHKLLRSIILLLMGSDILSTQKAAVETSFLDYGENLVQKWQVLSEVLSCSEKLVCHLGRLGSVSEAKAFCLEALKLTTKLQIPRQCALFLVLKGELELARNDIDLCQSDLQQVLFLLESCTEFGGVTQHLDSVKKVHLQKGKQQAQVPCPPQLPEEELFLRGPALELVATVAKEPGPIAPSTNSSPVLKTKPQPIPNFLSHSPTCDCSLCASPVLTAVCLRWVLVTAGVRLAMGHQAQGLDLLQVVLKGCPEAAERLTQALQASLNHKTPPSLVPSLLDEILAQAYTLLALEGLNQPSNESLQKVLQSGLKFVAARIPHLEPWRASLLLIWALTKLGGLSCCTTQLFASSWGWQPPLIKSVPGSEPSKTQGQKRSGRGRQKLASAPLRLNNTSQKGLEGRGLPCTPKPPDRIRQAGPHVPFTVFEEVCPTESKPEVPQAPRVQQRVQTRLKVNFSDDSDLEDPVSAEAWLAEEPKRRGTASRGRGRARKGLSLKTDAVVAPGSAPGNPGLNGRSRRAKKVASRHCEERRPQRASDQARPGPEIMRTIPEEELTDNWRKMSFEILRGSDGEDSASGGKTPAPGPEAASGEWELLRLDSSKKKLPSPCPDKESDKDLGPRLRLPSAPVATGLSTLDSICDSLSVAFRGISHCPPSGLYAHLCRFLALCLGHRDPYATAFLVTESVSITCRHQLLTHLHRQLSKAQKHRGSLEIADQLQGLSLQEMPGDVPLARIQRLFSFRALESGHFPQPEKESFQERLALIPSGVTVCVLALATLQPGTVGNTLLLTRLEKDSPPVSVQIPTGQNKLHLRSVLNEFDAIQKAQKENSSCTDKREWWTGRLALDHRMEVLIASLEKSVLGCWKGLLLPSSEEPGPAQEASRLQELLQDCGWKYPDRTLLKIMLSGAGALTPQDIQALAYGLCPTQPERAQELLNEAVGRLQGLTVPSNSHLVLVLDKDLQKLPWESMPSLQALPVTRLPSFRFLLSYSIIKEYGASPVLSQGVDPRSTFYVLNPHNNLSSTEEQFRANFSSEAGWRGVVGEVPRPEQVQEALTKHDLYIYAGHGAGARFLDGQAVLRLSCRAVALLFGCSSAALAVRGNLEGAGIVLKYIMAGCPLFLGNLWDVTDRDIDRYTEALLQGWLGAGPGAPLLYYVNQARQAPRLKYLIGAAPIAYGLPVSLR
UniProt Q15024, sequence (Q15024 whole entry): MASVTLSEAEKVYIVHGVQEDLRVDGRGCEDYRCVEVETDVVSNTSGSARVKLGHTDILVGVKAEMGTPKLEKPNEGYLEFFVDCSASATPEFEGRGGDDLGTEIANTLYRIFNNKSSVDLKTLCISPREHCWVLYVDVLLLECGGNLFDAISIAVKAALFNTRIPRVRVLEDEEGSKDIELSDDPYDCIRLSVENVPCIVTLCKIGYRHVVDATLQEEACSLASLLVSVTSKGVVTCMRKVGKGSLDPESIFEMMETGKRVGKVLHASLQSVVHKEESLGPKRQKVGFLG

Target	log2 ratio of iodoacetamide-alkyne labeling
SEC23B C767 (UniProt Q15437)	0.00601
HCCS C66 (UniProt P53701)	0.724
UniProt P60891_C41	-0.0365
NUP98 C1590 (UniProt P52948)	0.601
PITRM1 C556 (UniProt Q5JRX3)	0.0671
TJAP1 C172 (UniProt Q5JTD0)	0.251
CDK5 C157 (UniProt Q00535)	0.141
GEN1 C668 (UniProt Q17RS7)	0.0186
UniProt Q12905_C37	0.0335
ZNF638 C1930 (UniProt Q14966)	-0.212
LRRFIP1 C14 (UniProt Q32MZ4)	0.0967
UniProt P62241_C71	0.335
MRPS11 C186 (UniProt P82912)	0.527
UniProt P78527_C4061	0.465
EFTUD2 C144 (UniProt Q15029)	0.297
FLYWCH1 C173 (UniProt Q4VC44)	-0.0462
ACTR3 C12 (UniProt P61158)	0.212
UniProt P61163_C34	0.205

Target	log2 ratio of iodoacetamide-alkyne labeling
UniProt P98164_C4047	0.464
SPTAN1 C1622 (UniProt Q13813)	-0.0196
UniProt P68431_C111	0.142
UniProt Q13247_C121	-0.0624
UniProt Q02040_C549	1.74 (active)
AKAP12 C1139 (UniProt Q02952)	0.521
PPA1 C114 (UniProt Q15181)	-0.223
UniProt P55196_C942	1.05 (active)
DYNC1H1 C3147 (UniProt Q14204)	0.433
R3HDM1 C304 (UniProt Q15032)	0.1
THOP1 C682 (UniProt P52888)	0.174
UniProt P62834_C141	0.00921
EXOSC7 C85 (UniProt Q15024)	-0.0747
CNBP C6 (UniProt P62633)	0.0447
UniProt P61978_C184	0.0026
ESPL1 C1369 (UniProt Q14674)	0.218
LMNB2 C212 (UniProt Q03252)	0.214
